Results on 40 compounds are retold here after PubChem BioAssay (Tox21).

Records with an inconclusive call do not appear. Some structures have more than one record in an assay (separate samples or runs), and their calls can disagree. The source made the active and inactive calls. Calls come from the whole dose curve; as a rule, active = well fitted inhibition curve with a large enough effect in the repeat runs; inconclusive = weak or mixed curves; inactive = no such curve, though single readings can be large or run the other way.
% is set by controls: 0 for no effect and ±100 for the full control effect; potency is the fitted concentration of half-maximal effect.

Chain of Estrogen receptor (Homo sapiens) (P03372 whole entry, looked up): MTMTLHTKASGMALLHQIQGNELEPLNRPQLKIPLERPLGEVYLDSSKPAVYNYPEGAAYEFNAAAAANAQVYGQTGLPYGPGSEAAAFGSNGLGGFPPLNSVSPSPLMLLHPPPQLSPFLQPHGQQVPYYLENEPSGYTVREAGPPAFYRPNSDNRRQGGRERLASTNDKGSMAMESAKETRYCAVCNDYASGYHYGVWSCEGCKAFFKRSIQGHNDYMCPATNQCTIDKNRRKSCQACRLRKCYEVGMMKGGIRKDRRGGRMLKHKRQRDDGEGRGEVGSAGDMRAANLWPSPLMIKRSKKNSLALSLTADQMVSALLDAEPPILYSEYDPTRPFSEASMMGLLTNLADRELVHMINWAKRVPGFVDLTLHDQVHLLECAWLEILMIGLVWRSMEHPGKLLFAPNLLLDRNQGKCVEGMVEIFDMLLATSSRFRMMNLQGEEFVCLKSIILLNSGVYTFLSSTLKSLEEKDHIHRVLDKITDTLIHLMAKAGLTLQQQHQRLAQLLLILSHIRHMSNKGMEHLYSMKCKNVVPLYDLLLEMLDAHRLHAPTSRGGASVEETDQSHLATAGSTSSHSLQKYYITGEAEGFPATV

This assay concerns the target Estrogen receptor (Homo sapiens) (UniProt P03372). Nature of the assay: qHTS assay to identify small molecule antagonists of the estrogen receptor alpha (ER-alpha) signaling pathway using the BG1 cell line in the presence of 0.1 nM 17-beta-estradiol (AID 1259244). Note: nearly all actives have a fitted effect of over 50% in size. The conditions noted are these: VM7Luc4E2 (BG1) ERE-luciferase, antagonist mode, 0.1 nM E2, 22 h; series mostly up to 92.4 µM; activity change, negative = inhibition: at the top concentration. The source says: National Center for Advancing Translational Sciences [NCATS]
NIH Chemical Genomics Center [NCGC]
U.S. Environmental Protection Agency [EPA]
National Institutes of Environmental Health Sciences [NIEHS]
National Toxicology Program [NTP]
U.S. Food and Drug Administration [FDA]
Estrogen receptor (ER), a member of the nuclear hormone receptor plays an important role in development, metabolic homeostasis and reproduction. Two subtypes of ER, ER-alpha and ER-beta, have similar expression patterns with some uniqueness in both types. Endocrine disrupting chemicals (EDCs) and their interactions with steroid hormone receptors like ER causes disruption of normal endocrine function. Therefore, it is important to understand the effect of environmental chemicals in ER signaling pathway. For identifying ER antagonists, VM7Luc4E2 cell line was used to screen against Tox21 compound libraries.
VM7Luc4E2 cell line (provided by Denison MS, University of California) endogenously express full-length ER-alpha and is stably transfected with a plasmid containing four estrogen responsive elements (ERE) upstream of a luciferase reporter gene. The current screening for identification of ER-alpha inhibitors against Tox21 compound libraries used lower concentration (0.1 nM) of 17beta-Estradiol as a stimulator.
Tox21 Assay Protocol Summary:
VM7Luc4E2 cells were cultured in phenol red free assay medium containing 10% charcoal stripped FBS for 5 days prior to the assay. The cells were dispensed at 4,000 cells/well in 4 uL of assay medium into white wall/solid-bottom 1536-well plates (Corning Life Sciences, Corning, NY) using a Multidrop Combi (ThermoFisher Scientific, Waltham, MA) dispenser. After the assay plates were incubated at 37C and 5% CO2 for 24 hr, 23 nL of compounds dissolved in DMSO, positive controls or DMSO only was transferred to the assay plates by a Pintool station (Kalypsys, San Diego, CA). The transfer of compounds was followed by the addition of 1 uL of 0.1 nM (final concentration) agonist (17beta-Estradiol)/assay medium using a Flying Reagent Dispenser (FRD, Aurora Discovery, San Diego, CA). The plates were incubated at 37C and 5% CO2 for 22 hr. For luciferase reporter gene assay, 4 uL of ONE-Glo reagent (Promega Corporation, Madison, WI) was added to each well using the FRD and after 30 min incubation at room temperature luminescence intensity was measured using ViewLux plate reader (PerkinElmer, Shelton, CT).
On the technique in general: qHTS replaces the single test concentration by a dilution series.
For the compound `CCCCCCCCCCCC(=O)NCCCN(C)C`, the “activity change, negative = inhibition” value is -0.873% (inactive).

As to `CCC(C)Nc1ccc(NC(C)CC)cc1` (stereo not given), the Potency is 2.48 µM (active).

Take `Cc1cc2c(cc1C(F)(F)F)N(C(=O)Nc1ccc(Oc3cccnc3C)nc1)CC2`: the Potency was 31.1 µM (active).

For the compound `Clc1ccc2cc3ccccc3cc2c1`, the “activity change, negative = inhibition” value was 25.8% (inactive).

For the compound `Nc1ccc2c3c(cccc13)-c1ccccc1-2`, the “activity change, negative = inhibition” value was 57% (inactive).

Turning to `Cc1cc(C2CCCCC2)n(O)c(=O)c1`, the Potency was 6.68 µM (active).

As for `CCCCCCCCCCCCCC[P+](CCCC)(CCCC)CCCC` (tested in a mixture with another compound), the Potency was 1.73 µM (active).

As to `Cc1cccc(CN2CCN(C(c3ccccc3)c3ccc(Cl)cc3)CC2)c1` (stereo not given), the “activity change, negative = inhibition” value is -14.9% [at 42.5 µM] (inactive).

Turning to `O=c1[nH]sc2cc(Cl)ccc12`, the “activity change, negative = inhibition” value was -38.7% [at 42.5 µM] (inactive).

On to `Cn1cc(C(=O)[C@@H]2CCc3nc[nH]c3C2)c2ccccc21`, for which the “activity change, negative = inhibition” value was 6.85% [at 42.5 µM] (inactive).

Regarding `CCCCCCC[N+](CC)(CC)CCCCc1ccc(Cl)cc1`, the Potency is 11.9 µM (active).

With `CCCCCCCCOC(=O)c1ccc(O)cc1`, the “activity change, negative = inhibition” value was -28.8% (inactive).

On to `[Cl][Bi]([Cl])([c]1ccccc1)([c]1ccccc1)[c]1ccccc1`, for which the Potency is 4.83 µM (active).

`CC[C@@]1(O)C(=O)OCc2c1cc1n(c2=O)Cc2cc3c(CN(C)C)c(O)ccc3nc2-1`: the Potency is 1.88 µM (active).

In the case of `CCOc1ccc2nc3cc(N)ccc3c(N)c2c1`, the “activity change, negative = inhibition” value is 73.5% [at 42.5 µM] (inactive).

Turning to `Clc1ccc(C(Cn2ccnc2)OCc2ccc(Sc3ccccc3)cc2)c(Cl)c1` (stereo not given), the “activity change, negative = inhibition” value is -7.86% [at 42.5 µM] (inactive).

For the compound `Cc1cc(O)c(C(C)(C)C)cc1Sc1cc(C(C)(C)C)c(O)cc1C`, the Potency was 30.6 µM (active).

As to `Cc1ccc(-n2nc(C(C)(C)C)cc2NC(=O)Nc2ccc(OCCN3CCOCC3)c3ccccc23)cc1`, the “activity change, negative = inhibition” value was -8.19% [at 42.5 µM] (inactive).

On to `COCCCC/C(=N\OCCN)c1ccc(C(F)(F)F)cc1`, for which the “activity change, negative = inhibition” value is 22.3% [at 42.5 µM] (inactive).

For `CC(C)(C)C(=O)OCOC(=O)[C@@H]1N2C(=O)[C@@H](NC(=O)[C@H](N)c3ccccc3)[C@H]2SC1(C)C`, the “activity change, negative = inhibition” value is 4.61% [at 42.5 µM] (inactive).

As to `CCCCCCCCCCCCCCCS(=O)(=O)Oc1ccccc1`, the “activity change, negative = inhibition” value was -4.51% [at 42.5 µM] (inactive).

On to `CCCN(CCC)C(=O)C(CCC(=O)OCCCN1CCN(CCOC(=O)Cc2c(C)n(C(=O)c3ccc(Cl)cc3)c3ccc(OC)cc23)CC1)NC(=O)c1ccccc1` (stereo not given), for which the “activity change, negative = inhibition” value is -12% [at 42.5 µM] (inactive).

In the case of `Fc1ccc([C@@H]2CCNC[C@H]2COc2ccc3c(c2)OCO3)cc1`, the “activity change, negative = inhibition” value was 24.1% [at 42.5 µM] (inactive).

Take `CCC(C)(C)C1CCCCC1OC(C)=O` (stereo not given): the “activity change, negative = inhibition” value is 7.45% (inactive).

On to `CSc1ccc(/C=C2/C(C)=C(CC(=O)O)c3cc(F)ccc32)cc1`, for which the “activity change, negative = inhibition” value is 1.71% [at 42.5 µM] (inactive).

On to `CCCCCCCC[P+](CCCCCCCC)(CCCCCCCC)CCCCCCCC`, for which the Potency was 0.43 µM (active).

Take `O=S1(=O)CC(Cl)(Cl)C(Cl)(Cl)C1`: the Potency is 21.7 µM (active).

`Nc1c2ccccc2nc2ccccc12`: the Potency entry was “inactive”.

As for `CCN(Cc1cccnc1)C(=O)c1cccc(Cl)c1[C@]1(C)C(=O)N(Cc2ccc(OC)cc2OC)c2ccc(Cl)cc21`, the Potency was 64.1 µM (active).

Regarding `O=C(N/N=C/c1ccccc1O)c1ccncc1`, the Potency is 9.44 µM (active).

Regarding `Clc1ccc2nsnc2c1NC1=NCCN1`, the “activity change, negative = inhibition” value was 5.39% [at 42.5 µM] (inactive).

In the case of `CCCCCCCCCCCC[N+](C)(C)CCCCCCCCCCCC`, the Potency is 30.6 µM (active).

As for `CN(C)c1ccc(SC#N)cc1`, the “activity change, negative = inhibition” value was 15.5% (inactive).

For the compound `CCCCCCCC[N+](CCCCCCCC)(CCCCCCCC)CCCCCCCC`, the Potency was 2.16 µM (active).

Consider `O=[N+]([O-])c1ccccc1Nc1ccccc1`, for which the “activity change, negative = inhibition” value was 3.15% (inactive).

`Clc1ccccc1C(c1ccccc1)(c1ccccc1)n1ccnc1`: the Potency was 24.3 µM (active) and inactive.

With `O=CC=C(c1ccccc1)c1ccccc1`, the Potency was 69.1 µM (active).

In the case of `Cc1cccc(N(C)C(=S)Oc2ccc3c(c2)C2CCC3C2)c1` (stereo not given), the “activity change, negative = inhibition” value is -1.2% [at 42.5 µM] (inactive).

Regarding `NNC(=O)c1cccc(C(=O)NN)c1`, the “activity change, negative = inhibition” value was -3.24% (inactive).

In the case of `CCN(CCC#N)c1ccc(N=Nc2c(Cl)cc([N+](=O)[O-])cc2Cl)cc1`, the “activity change, negative = inhibition” value was -13.2% (inactive).
